Among the test systems are MOLT-4 leukemia; SR leukemia; RPMI-8226 leukemia; OVCAR-8 ovarian; OVCAR-5 ovarian; OVCAR-4 ovarian; SK-OV-3 ovarian; IGROV1 ovarian; OVCAR-3 ovarian; HS 578T breast; NCI/ADR-RES ovarian; T-47D breast; BT-549 breast; MDA-MB-435 melanoma; SW-620 colon; MCF7 breast; HCT-116 colon; HCC-2998 colon; KM12 colon.
Common to all, as to assay: NCI-60 one-dose screen, 48 h (100 = growth as untreated, 0 = no growth, -100 = all killed)
What all share (conditions): 10 µM unless noted

Molecules are shown by their SMILES. “And” between values parts separate entries of the source, which are not always exact repeats. Identical values can stand only once. The panel holds about 83,000 compounds, 20% with a hit somewhere; the sample as a whole holds those more often.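 Assay: single dose, 48 h. Readout: percent growth (0 = no net growth; negative = cell death). Active: <10.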 The source made the active and inactive calls.

Turning to `CCCCCCCCCCCCCCCC[N+](C)(C)C`, the growth with MOLT-4 leukemia was -52.4% (active); in the experiment on SR leukemia it was -54.9% (active) and -48.6% (active); with RPMI-8226 leukemia, -14.9% (active) and -9.1% (active); with OVCAR-8 ovarian, 0.0915% (active); in the experiment with OVCAR-5 ovarian it was -4.82% (active); in the experiment on OVCAR-4 ovarian, -34.5% (active) and 17.2% (inactive). Besides, the growth in the experiment on SK-OV-3 ovarian is -55.5% (active) and 11% (inactive); with IGROV1 ovarian, -64% (active) and -56.6% (active); in the experiment on OVCAR-3 ovarian, -85.4% (active) and -1.42% (active); with HS 578T breast, -24.3% (active) and 2.19% (active); in the experiment on NCI/ADR-RES ovarian, 51.9% (inactive) and 82.5% (inactive); in the experiment on T-47D breast it was 4.4% (active) and -13.9% (active). Also, the growth is -76% (active) and -41.5% (active) with BT-549 breast; -70.1% (active) and 7.38% (active) in the experiment on MDA-MB-435 melanoma; -92.5% (active) and 8.75% (active) with SW-620 colon; -78% (active) and 16.9% (inactive) with MCF7 breast; -72% (active) and 4.21% (active) in the experiment on HCT-116 colon; -91% (active) and 20.9% (inactive) in the experiment with HCC-2998 colon. Also, in the experiment on KM12 colon, the growth was -83% (active) and -93.1% (active).
As for `CC[C@H](C)[C@H](NC(=O)[C@H]1CCCCN1C)C(=O)N(C)[C@H](C[C@@H](OC(C)=O)c1cccc(C(=O)N[C@@H](Cc2ccccc2)C[C@H](C)C(=O)OC)n1)C(C)C`, the growth in the experiment on MOLT-4 leukemia is 13.6% (inactive); with SR leukemia, 12.2% (inactive); in the experiment on RPMI-8226 leukemia, 20% (inactive); in the experiment with OVCAR-8 ovarian, 12% (inactive); in the experiment on OVCAR-5 ovarian it was 39% (inactive); with OVCAR-4 ovarian it was 48.8% (inactive). Besides, the growth was 13.8% (inactive) with SK-OV-3 ovarian; 29% (inactive) in the experiment on IGROV1 ovarian; -18.1% (active) in the experiment on OVCAR-3 ovarian; 19.9% (inactive) in the experiment on HS 578T breast; 13.4% (inactive) in the experiment on NCI/ADR-RES ovarian; 63.6% (inactive) in the experiment on T-47D breast. Also, the growth with BT-549 breast was -22.5% (active); in the experiment with MDA-MB-435 melanoma, -29.2% (active); in the experiment with SW-620 colon, 24.6% (inactive); in the experiment on MCF7 breast it was 12.7% (inactive); in the experiment on HCT-116 colon, -5.08% (active); in the experiment on HCC-2998 colon, 15.4% (inactive). Further, the growth in the experiment on KM12 colon was 4.26% (active).
Consider `CC[C@H](C)[C@H](NC(=O)c1cnccn1)C(=O)N(C)[C@H](C[C@@H](OC(C)=O)c1nc(C(=O)N[C@@H](Cc2ccccc2)C[C@H](C)C(=O)OC)cs1)C(C)C`, for which the growth in the experiment on MOLT-4 leukemia is 17.9% (inactive); in the experiment with SR leukemia, 15.9% (inactive); with RPMI-8226 leukemia it was 22.5% (inactive); with OVCAR-8 ovarian, 15.2% (inactive); in the experiment with OVCAR-5 ovarian it was 42.4% (inactive); in the experiment on OVCAR-4 ovarian, 45.9% (inactive). The growth with SK-OV-3 ovarian was 20.6% (inactive); in the experiment with IGROV1 ovarian it was 32% (inactive); with OVCAR-3 ovarian it was -10.2% (active); with HS 578T breast, 11.9% (inactive); in the experiment on NCI/ADR-RES ovarian, 14.4% (inactive); with T-47D breast, 61.2% (inactive). Besides, the growth with BT-549 breast is -7.25% (active); in the experiment on MDA-MB-435 melanoma it was -37.6% (active); in the experiment on SW-620 colon it was 23.6% (inactive); in the experiment on MCF7 breast it was 15.5% (inactive); in the experiment with HCT-116 colon, -9.21% (active); in the experiment with HCC-2998 colon, 22.3% (inactive). The growth with KM12 colon was 3.34% (active).
In the case of `COc1cc2c(c(OC)c1OC)-c1ccc(O)cc1[C@@H](NC(C)=O)CC2`, the growth in the experiment with MOLT-4 leukemia was 34.5% (inactive) and -8.23% (active); in the experiment on SR leukemia, 15.1% (inactive) and -4.87% (active); in the experiment on RPMI-8226 leukemia, 25% (inactive) and -17.7% (active); in the experiment with OVCAR-8 ovarian, 15.7% (inactive) and 11.1% (inactive); in the experiment with OVCAR-5 ovarian, 33.2% (inactive) and 41.1% (inactive); in the experiment with OVCAR-4 ovarian, 19.3% (inactive). The growth with SK-OV-3 ovarian is 8.01% (active) and 6.47% (active); in the experiment on IGROV1 ovarian, -24.2% (active) and 8.32% (active); in the experiment on OVCAR-3 ovarian, -39.1% (active) and -30.9% (active); with HS 578T breast it was 50.4% (inactive) and 29.5% (inactive); in the experiment with NCI/ADR-RES ovarian it was 11.1% (inactive) and -2.64% (active); in the experiment with T-47D breast, 56.4% (inactive) and 64% (inactive). For the same compound, the growth in the experiment on BT-549 breast was 8.27% (active); in the experiment with MDA-MB-435 melanoma it was -27.7% (active) and -47.4% (active); in the experiment on SW-620 colon, 21.9% (inactive) and 20.7% (inactive); in the experiment with MCF7 breast, 15.1% (inactive) and 6.46% (active); in the experiment on HCT-116 colon, 6.62% (active) and 4.98% (active); in the experiment with HCC-2998 colon, 11.5% (inactive) and 8.19% (active). In addition, the growth with KM12 colon is -17.3% (active) and -32.3% (active).
For the compound `COc1ccc(CN)cc1OC`, the growth was 112% (inactive) and 95.2% (inactive) in the experiment on MOLT-4 leukemia; 104% (inactive) with SR leukemia; 112% (inactive) and 105% (inactive) in the experiment with RPMI-8226 leukemia; 109% (inactive) and 102% (inactive) with OVCAR-8 ovarian; 110% (inactive) and 94.9% (inactive) in the experiment on OVCAR-5 ovarian; 125% (inactive) and 104% (inactive) in the experiment with OVCAR-4 ovarian. Moreover, the growth in the experiment on SK-OV-3 ovarian is 113% (inactive) and 105% (inactive); with IGROV1 ovarian, 110% (inactive) and 101% (inactive); with OVCAR-3 ovarian, 109% (inactive) and 107% (inactive); in the experiment with HS 578T breast it was 110% (inactive) and 101% (inactive); with NCI/ADR-RES ovarian it was 106% (inactive) and 103% (inactive); with T-47D breast it was 113% (inactive) and 97.4% (inactive). The growth was 113% (inactive) and 102% (inactive) in the experiment on BT-549 breast; 109% (inactive) in the experiment with MDA-MB-435 melanoma; 111% (inactive) and 99.5% (inactive) with SW-620 colon; 103% (inactive) and 95.5% (inactive) in the experiment on MCF7 breast; 97.8% (inactive) and 102% (inactive) in the experiment on HCT-116 colon; 91% (inactive) and 106% (inactive) with HCC-2998 colon. Besides, the growth in the experiment on KM12 colon was 120% (inactive) and 106% (inactive).

(Values after PubChem BioAssay (NCI).)
